Our source for the inhibition values is PubChem BioAssay.

Molecules are shown by their SMILES. Values without a mark were called inactive. Calls of active or inactive are those of the source. Unless noted, no stated cut-off is given here; in the data, active means inhibition above about 25%; inactive means the rest.

Test [1] addresses Nuclear receptor coactivator 3 (Homo sapiens) (UniProt Q9Y6Q9). In words: NCOA3 GAL4-fusion reporter inhibition – cell-based, luminescence, quadruplicate, confirmation (AID 588792;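 active means mean inhibition over 43.08%, the solvent-only control mean plus 3 SD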;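 further: 0% = DMSO treated cells and 100% = gossypol at 36 µM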). Particulars: HEK293 GAL4-SRC3 luciferase reporter, at 3.6 µM, hits give high values. On the technique in general: In a reporter assay the amount or activity of a reporter protein is the signal.
For test [2], the system named is transactivating tegument protein VP16 (Human herpesvirus 1), Gal4-VP16 luciferase reporter. Briefly: repression of VP16-driven luciferase reporter – cell-based, luminescence, high throughput, counter-screen for SRC3 inhibitor project (AID 588794; in the data active means inhibition above about 30%). Conditions: mammalian cells, at 3.6 µM, hits give high values.
In test [3] the target is Nuclear receptor coactivator 1 (Homo sapiens) (UniProt Q15788). In words: NCOA1 GAL4-fusion reporter inhibition – cell-based, luminescence, quadruplicate, confirmation (AID 588820;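 active means mean inhibition above 46.68%, the untreated control wells mean plus 3 SD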;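 further: 0% = DMSO wells and 100% = gossypol 36 µM treated wells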). Conditions: HEK293 GAL4-SRC1 luciferase reporter, at 3.6 µM, hits give high values.
Sequence of Nuclear receptor coactivator 1 (Homo sapiens) (Q15788 whole entry, looked up, the tested form may be a part): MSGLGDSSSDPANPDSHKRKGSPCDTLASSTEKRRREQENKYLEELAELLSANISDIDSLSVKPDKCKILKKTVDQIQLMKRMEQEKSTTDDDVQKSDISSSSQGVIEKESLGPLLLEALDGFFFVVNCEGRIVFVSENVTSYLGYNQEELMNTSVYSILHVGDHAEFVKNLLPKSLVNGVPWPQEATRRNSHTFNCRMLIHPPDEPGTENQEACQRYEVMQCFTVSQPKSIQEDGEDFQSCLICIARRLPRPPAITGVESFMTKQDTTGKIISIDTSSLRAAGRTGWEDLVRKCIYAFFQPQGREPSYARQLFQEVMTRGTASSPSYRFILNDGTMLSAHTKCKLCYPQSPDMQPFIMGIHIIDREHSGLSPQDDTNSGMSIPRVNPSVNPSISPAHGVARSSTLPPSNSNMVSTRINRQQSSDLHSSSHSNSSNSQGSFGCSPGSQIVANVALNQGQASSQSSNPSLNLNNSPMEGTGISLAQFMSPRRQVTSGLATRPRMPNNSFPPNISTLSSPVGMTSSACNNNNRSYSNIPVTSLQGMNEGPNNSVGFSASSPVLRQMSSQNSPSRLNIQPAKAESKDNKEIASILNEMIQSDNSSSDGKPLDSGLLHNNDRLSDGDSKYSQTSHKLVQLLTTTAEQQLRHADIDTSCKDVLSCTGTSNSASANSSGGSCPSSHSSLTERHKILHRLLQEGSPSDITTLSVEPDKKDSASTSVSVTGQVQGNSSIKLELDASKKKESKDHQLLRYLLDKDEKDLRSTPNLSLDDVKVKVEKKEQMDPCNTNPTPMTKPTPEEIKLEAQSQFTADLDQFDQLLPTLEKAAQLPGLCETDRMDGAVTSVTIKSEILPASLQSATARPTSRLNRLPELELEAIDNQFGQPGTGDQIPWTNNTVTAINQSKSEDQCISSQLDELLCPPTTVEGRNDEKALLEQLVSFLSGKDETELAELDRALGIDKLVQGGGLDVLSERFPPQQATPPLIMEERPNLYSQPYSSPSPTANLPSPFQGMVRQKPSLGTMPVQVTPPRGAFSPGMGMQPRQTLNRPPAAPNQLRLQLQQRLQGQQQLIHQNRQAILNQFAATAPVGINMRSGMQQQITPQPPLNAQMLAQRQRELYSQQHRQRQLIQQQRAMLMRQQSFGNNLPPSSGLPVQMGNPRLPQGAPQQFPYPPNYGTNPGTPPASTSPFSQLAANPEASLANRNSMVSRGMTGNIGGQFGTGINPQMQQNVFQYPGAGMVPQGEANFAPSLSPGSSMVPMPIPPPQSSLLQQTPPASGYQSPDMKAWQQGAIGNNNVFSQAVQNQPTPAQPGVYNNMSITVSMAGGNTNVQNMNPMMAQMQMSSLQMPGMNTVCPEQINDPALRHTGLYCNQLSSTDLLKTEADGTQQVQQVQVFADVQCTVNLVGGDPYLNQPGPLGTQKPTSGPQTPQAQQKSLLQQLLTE
Test [4] is described as follows: repression of VP16-driven luciferase reporter – cell-based, luminescence, high throughput, counter-screen for SRC1 inhibitor project (AID 588824). Particulars: cell-based VP16 transactivation luciferase luminescence; at 3.6 µM; hits give high values.

Sequence of Nuclear receptor coactivator 3 (Homo sapiens) (Q9Y6Q9 whole entry, looked up, the tested form may be a part): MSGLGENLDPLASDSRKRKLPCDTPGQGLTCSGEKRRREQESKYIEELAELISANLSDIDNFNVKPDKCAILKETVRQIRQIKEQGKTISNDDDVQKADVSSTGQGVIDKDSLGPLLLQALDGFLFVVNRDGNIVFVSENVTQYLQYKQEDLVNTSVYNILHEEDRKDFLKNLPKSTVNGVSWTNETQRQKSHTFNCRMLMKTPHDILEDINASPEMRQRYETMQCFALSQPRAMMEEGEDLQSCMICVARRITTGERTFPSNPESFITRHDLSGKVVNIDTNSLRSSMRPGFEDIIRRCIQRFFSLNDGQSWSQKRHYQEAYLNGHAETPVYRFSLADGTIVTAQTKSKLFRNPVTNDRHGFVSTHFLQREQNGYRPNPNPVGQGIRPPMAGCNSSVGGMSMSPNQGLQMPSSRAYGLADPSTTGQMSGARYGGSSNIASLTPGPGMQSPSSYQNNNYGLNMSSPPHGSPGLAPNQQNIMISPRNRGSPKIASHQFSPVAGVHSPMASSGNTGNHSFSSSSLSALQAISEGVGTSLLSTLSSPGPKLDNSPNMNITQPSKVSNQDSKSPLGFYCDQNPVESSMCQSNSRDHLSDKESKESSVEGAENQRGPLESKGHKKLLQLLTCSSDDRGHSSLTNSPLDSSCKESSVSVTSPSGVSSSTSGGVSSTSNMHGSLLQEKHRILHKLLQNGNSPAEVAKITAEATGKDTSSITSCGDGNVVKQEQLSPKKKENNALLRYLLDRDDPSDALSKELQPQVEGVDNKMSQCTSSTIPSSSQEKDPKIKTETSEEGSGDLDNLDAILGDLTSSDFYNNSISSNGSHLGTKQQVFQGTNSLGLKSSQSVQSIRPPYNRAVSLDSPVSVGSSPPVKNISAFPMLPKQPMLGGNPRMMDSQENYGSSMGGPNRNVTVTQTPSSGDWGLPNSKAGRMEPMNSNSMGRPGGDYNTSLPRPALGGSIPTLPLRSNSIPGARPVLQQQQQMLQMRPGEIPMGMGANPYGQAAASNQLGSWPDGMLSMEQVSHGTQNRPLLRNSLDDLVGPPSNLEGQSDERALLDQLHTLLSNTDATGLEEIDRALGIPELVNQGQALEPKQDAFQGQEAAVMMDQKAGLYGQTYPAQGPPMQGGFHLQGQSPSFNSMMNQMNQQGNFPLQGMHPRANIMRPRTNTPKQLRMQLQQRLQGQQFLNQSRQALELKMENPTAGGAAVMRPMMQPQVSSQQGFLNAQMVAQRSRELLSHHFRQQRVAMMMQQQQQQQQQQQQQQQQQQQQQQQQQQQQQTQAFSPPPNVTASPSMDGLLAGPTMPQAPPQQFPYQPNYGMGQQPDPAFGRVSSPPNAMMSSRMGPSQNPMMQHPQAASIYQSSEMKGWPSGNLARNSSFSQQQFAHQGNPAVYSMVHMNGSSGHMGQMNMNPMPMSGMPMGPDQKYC

Usually inhibition stands for the drop in the measured response relative to a control, in per cent. With `COc1cccc(-c2ccc3ncnc(NCc4cccnc4)c3c2)c1`, the inhibition in test [1] was 45.5% (active); in test [2] it was 31.6% (active); in test [3], 24.8%; in test [4], 36.2% (active).

With `Cc1ccc2occ(/C=N/NC(=O)c3ccncc3)c(=O)c2c1`, the inhibition is 21.2% in test [1], 15.1% in test [2], 20.3% in test [3] and 14.4% in test [4].

With `CC(=O)Nc1ccc(SCC(=O)c2cc(C)n(-c3ccccc3)c2C)cc1`, the inhibition in test [1] is 30.3%; in test [2] it was 19.6%; in test [3], -4.5%; in test [4], -6.91%.

For `Oc1ccc(Nc2nc(N3CCCC3)c3ccccc3n2)cc1`, the inhibition in test [1] is 25.6%; in test [2], 42.7% (active); in test [3], 34%; in test [4] it was 40.2% (active).

With `COc1cccc(CNc2ncnc3ccc(-c4c(C)noc4C)cc23)c1`, the inhibition is 36.6% in test [1], 1.06% in test [2], 19.3% in test [3] and -7.49% in test [4].

In the case of `COC(=O)c1cc(N/C(N)=N/c2nc(C)cc(C)n2)cc(C(=O)OC)c1`, the inhibition is 27.3% in test [1], 55.4% (active) in test [2], 48.2% (active) in test [3] and 52% (active) in test [4].

Take `CCN1CCN(c2ccc(Nc3ccnc4ccccc34)cc2)CC1`: the inhibition is 43.5% (active) in test [1], 32.1% (active) in test [2], 40.1% in test [3] and 42.5% (active) in test [4].

With `Cc1cc(=O)[nH]c(Nc2cccc(C(F)(F)F)c2)n1`, the inhibition in test [1] is 38.8%; in test [2] it was 34.2% (active); in test [3] it was 49.4% (active); in test [4], 27% (active).

Take `O=C(CCl)N1N=C(c2ccco2)CC1c1cccs1` (stereo not given): the inhibition in test [1] was 55.1% (active); in test [2], 31.6% (active); in test [3] it was 15.3%; in test [4], 21.7%.

In the case of `Cc1cccc[n+]1CC(=O)/C=C1\N(C)c2ccccc2C1(C)C`, the inhibition is 8.01% in test [1], 20.6% in test [2], -9.04% in test [3] and 23.5% in test [4].
